ChEMBL document CHEMBL3433997, “St. Jude Leishmania screening dataset” (2016)

target: Hexose transporter 1 (Plasmodium falciparum) (UniProt O97467); experiment: ST_JUDE_LEISH: Cytotoxicity at 2uM final concentration against transgenic Leishmania Mexicana promastigotes LmPfHT that are glucose transport deficient and complemented with the Plasmodium falciparum hexose transporter. Activity is measured by DNA content using SYBR green in vitro; type: functional

Going from CCCC(CNCc1cccc(C)c1)CNc1cc(=O)c2ccccc2[nH]1 (stereo not given) to c1ccc(CNCc2cccc(-c3cccc(-c4nc5ccccc5[nH]4)c3)c2)cc1, the inhibition falls from 11.9% to 5.52%.

Compared with CCC(Cc1cnc2nc(N)nc(N)c2n1)c1ccc(C(=O)N[C@@H](CCC(=O)O)C(=O)O)cc1 (stereo not given in full), COc1cc(N(C)Cc2cnc3nc(N)nc(N)c3n2)cc(OC)c1OC is lower in inhibition: 22.1% for the first, 3.84% for the second.

Going from Cc1cccc2c(C(=O)NC3CCN(Cc4ccccc4)CC3)cc(-c3cccnc3)nc12 to COc1cccc(CN2CCC(C(=O)Nc3ccc(-c4nc5ccccc5[nH]4)cc3)CC2)c1, the inhibition rises from 1.08% to 32.9%.

Going from O=C(NC1CC1)c1cnc(N2CCC(Oc3ccc(Cl)cc3)CC2)c(Cl)c1 to CC(C)N1CCC(NC(=O)N2CCCN(c3ncnc4cc(-c5ccc(Cl)cc5)sc34)CC2)CC1, the inhibition falls from 2.7% to 0.6%.

Compared with Cc1cccc2nc(-c3ccc(-c4cccc(NC(=O)c5cncn5C)c4)cc3)[nH]c12, Cn1cccc1C(=O)C(=O)Nc1cccc(-c2ccc(-c3nc4cc(C(F)(F)F)ccc4[nH]3)cc2)c1 is lower in inhibition: 5.37% for the first, 2.42% for the second.

First: Nc1nccc2ccc(-c3ccncc3)cc12
Second: COc1ccc(CNc2nccc3ccc(-c4ccc5nccn5c4)cc23)cc1
The inhibition of the first is higher: 7.14% for the first, 0.03% for the second.

Compared with Cc1nn(-c2ccccc2)c2sc(C(=O)N(CCCN(C)C)c3nc(-c4ccccc4)cs3)cc12, C(=N\Nc1nccc2sc(-c3ccccc3)cc12)/c1cccnc1 is higher in inhibition: 3.31% for the first, 3.5% for the second.

Compared with CC(C)CCN1CCCN(Cc2ccc(C(=O)NCc3ccc(Cl)cc3)cc2)CC1, CCCCCCN1CCCN(Cc2ccc(C(=O)Nc3ccc(C)c(F)c3)cc2)CC1 is higher in inhibition: 0.59% for the first, 7.68% for the second.

First: CC(C)COc1ccc(C(O)C(CN2CCCCC2)c2ccccc2)cc1 (stereo not given)
Second: OC(CNc1ccnc(Nc2cccc(OCCCN3CCOCC3)c2)n1)c1ccccc1 (stereo not given)
The inhibition of the first is higher: 1.93% for the first, 0.43% for the second.

Compared with CS(=O)(=O)NCCCNCc1ccc(-c2ccc(-c3nc4cc(C(F)(F)F)ccc4[nH]3)s2)cc1, CN(CCN)Cc1cccc(-c2ccc(-c3nc4cc(C(F)(F)F)ccc4[nH]3)s2)c1 is higher in inhibition: 2.03% for the first, 11.3% for the second.

Compared with Cc1cccc2nc(-c3cccc(-c4cccc(CNC(C)C)c4)c3)[nH]c12, Cc1cccc2nc(-c3ccc(-c4cccc(CNCc5ccc(S(C)(=O)=O)cc5)c4)s3)[nH]c12 is higher in inhibition: 0.85% for the first, 9.13% for the second.

Going from Cc1cc(NCC2CCN(CC3CCCCC3)C2)nc(Nc2ccc(Cl)cc2)n1 (stereo not given) to Cc1ccc(NC(=O)c2ccc(C(=O)NC3CCN(CC4CCCCC4)CC3)cc2)cc1, the inhibition falls from 5.29% to 3.07%.

First: CN1CCN(c2ccc3nccc(CCN4CCC(NCc5ccc6c(n5)NC(=O)CO6)CC4)c3n2)CC1
Second: Cc1n[nH]c2ccc(-c3ccc4nccc(N5CCC(N)CC5)c4c3)cc12
The inhibition of the first is higher: -0.01% for the first, -0.1% for the second.

First: Cc1cc(=O)c(-c2ccc(Oc3cccc(OC(F)(F)F)c3)cc2)c(C)[nH]1
Second: COc1cc2c(cc1OC)C(C(=O)Nc1ccc(C(F)(F)F)cc1)C(c1cccs1)N(C)C2=O (stereo not given)
The inhibition of the first is lower: 1.17% for the first, 3.56% for the second.

First: C=CCOC1OC(COC(c2ccccc2)(c2ccccc2)c2ccccc2)C(OC(C)=O)C(OC(C)=O)C1NC(C)=O (stereo not given)
Second: COc1ccccc1C1CCN(C2CCC(NC(=O)c3cc4ccccc4[nH]3)CC2)CC1 (stereo not given)
The inhibition of the first is higher: 1.07% for the first, -0.24% for the second.

First: CCC(CC)n1c(COC)cc2c3c(N)nc(N)nc3ccc21
Second: CCN(CC)c1ccc2nc(N)nc(N)c2c1
The inhibition of the first is higher: 51.1% for the first, 16.5% for the second.

Going from CCCCCCCN1CC[C@@H](CCCc2ccnc3ccc(OCCCCN/C(N)=N/O)cc23)[C@@H](CC)C1 to COc1cccc(NC(=O)c2ccc(NCCCN3CCC(C)CC3)c([N+](=O)[O-])c2)c1, the inhibition rises from 2.68% to 41.7%.

First: CO/C(=C\C=C\c1cc2cc(Cl)c(Cl)cc2[nH]1)C(=O)NC1CCN(CCCc2ccccc2)CC1
Second: COCCNC(=O)c1ccc(OC2CCN(CC(C)=Cc3ccccc3)CC2)c(Cl)c1
The inhibition of the first is lower: 1.14% for the first, 3.32% for the second.

First: Cc1csc2nc(-c3ccccn3)nc(Nc3ccncn3)c12
Second: CS(=O)(=O)c1ccc(-c2cnc(N)c(-c3ccc(O)cc3)c2)cc1
The inhibition of the first is higher: 3.39% for the first, 1.67% for the second.

Compared with FC(F)(F)c1cccc(CNCC2CCN(Cc3ccc4c(c3)OCO4)CC2)c1, CCC[C@@H]([C@@H](CC1CCCCC1)C(=O)N[C@H](C(=O)Nc1nccc(N)n1)C(C)(C)C)N(O)C=O is lower in inhibition: 12.1% for the first, 4.83% for the second.
